Sampled rows, rich in hits. Any-hit rate of the full collection: about 11%.
3T3 cytotox: NIH 3T3 cell cytotoxicity; NIH 3T3 viability, CellTiter-Glo ATP luminescence, 48-72 h; Potency, µM (top dose mostly 96.7 µM), inactives show at the top dose activity change, negative = cytotoxicity, most hits filed as inhibitors; 94,000 tested, 4.3% active; AID 1345082; also: nearly all actives have a fitted effect of over 55% in size
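Viability of NIH 3T3 cells after 48 or 72 hr compound treatment at 37 °C was assessed by CellTiter-Glo, with luminescence imaged following a 10 min room-temperature step.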
Luciferase inh: inhibitors of firefly (Photinus pyralis) luciferase | P08659 | purified P. pyralis luciferase, luminescence, biochemical | Potency, µM (series often up to 115 µM), usual class: inhibitors | 76,000 tested, 2.5% active; also: nearly all actives have a fitted effect of over 65% in size
Target sequence (P08659 whole entry, looked up): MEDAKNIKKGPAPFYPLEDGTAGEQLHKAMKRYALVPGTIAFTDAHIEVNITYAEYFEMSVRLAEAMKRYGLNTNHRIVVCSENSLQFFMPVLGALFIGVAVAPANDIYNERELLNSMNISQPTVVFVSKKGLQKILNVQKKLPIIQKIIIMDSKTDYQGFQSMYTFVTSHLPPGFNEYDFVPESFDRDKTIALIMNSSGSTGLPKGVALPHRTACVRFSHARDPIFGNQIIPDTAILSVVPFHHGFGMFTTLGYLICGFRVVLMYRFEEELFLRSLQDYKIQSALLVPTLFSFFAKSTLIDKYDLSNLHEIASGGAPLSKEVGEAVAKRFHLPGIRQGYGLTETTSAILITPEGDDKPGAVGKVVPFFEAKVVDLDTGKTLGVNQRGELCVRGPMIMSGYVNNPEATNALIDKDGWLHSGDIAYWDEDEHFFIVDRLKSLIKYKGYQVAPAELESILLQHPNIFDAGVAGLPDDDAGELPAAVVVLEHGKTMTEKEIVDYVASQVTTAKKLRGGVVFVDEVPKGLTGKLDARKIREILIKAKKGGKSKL
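Purified P. pyralis luciferase (10nM final) in 50mM Tris acetate pH 7.5, 10mM Mg acetate, 0.01% Tween-20, 0.05% BSA with 10uM D-luciferin and 10uM ATP. Compounds titrated qHTS. Luminescence imaged on CCD.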
HEK cytotox: cytotoxic compounds in HEK 293 cells. AID 1345083. 94,000 tested, 6.6% active. HEK 293 viability, ATP luminescence (CellTiter-Glo), 48-72 h. Potency, µM (doses to about 115 µM), for the others: at the top dose activity change, negative = cytotoxicity, hits mostly inhibitors; also: nearly all actives have a fitted effect of over 60% in size
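HEK 293 seeded at 250 cells/well receive compound via pintool. After 48 or 72 hr at 37 degree Celsius, 5% CO2 and 95% humidity, CellTiter-Glo is dispensed and luminescence read following 10 min at room temperature.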
hNpr1 antagonist: blocks ANP-stimulated signaling of human Npr1 receptor | P16066 | HEK293 hNpr1 GloSensor cGMP, ANP-stimulated luminescence | Potency, µM (highest dose often 46.3 µM), for inactives: at the top dose activity change, negative = inhibition, hits mostly inhibitors | 76,000 tested, 1.6% active; calls by dose curve; also: nearly all actives have a fitted effect of over 60% in size
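HEK293 cells stably expressing human Npr1 and cGMP GloSensor pGS-40F, loaded 2 h with 2% GloSensor reagent, given compound 30 min at room temperature. Luminescence read before and 20 min after 0.1 nM hNppA.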
The depositor's hits bear a star; i = inactive; u = inconclusive; x = no result given; [ ] = dose if it differs, or a comment. Unless noted, calls follow the shape of the dose curve; as a rule, active = well fitted curve in the direction sought with a large enough effect; inconclusive = small, poorly fitted or top-dose-only effect, or another doubt; inactive = no such curve, though single readings can be large; an effect the other way counts as inactive or inconclusive. % is scaled to controls: 0 for no effect and ±100 for the full control effect; potency is read from the fitted curve at half-maximal effect.

SMILES | 3T3 cytotox | Luciferase inh | HEK cytotox | hNpr1 antagonist
Cc1ccn2c(C(=O)N[C@H](c3cnn(C)c3)C3CC(O)C3)nnc2n1 (stereo partly drawn) | 2% | i | -15% | 4%
COCCCNc1ccc2nnc(-c3ccc(C)cn3)n2n1 | 89µM* | i | -8%[172 µM] | -6%[70.6 µM]
Cc1nnc2ccc(N3CCC(NC(=O)c4cccc(Cl)c4)C3)nn12 (stereo not drawn) | u | x | -22% | x
O=C(NC1CCOCC1)C1CCCCN1Cc1ccc(-c2cccs2)cc1 (stereo not drawn) | u | x | 45µM* | x
COc1ccc(C(=O)N2CCC3(CC2)Cc2ccccc2NC3=O)cc1 | 35µM* | i | 22µM* | -9%
COc1ccc(F)cc1-c1ccc(CN2CCC(NC(=O)c3ccccn3)C2)cc1 (stereo not drawn) | 45µM* | x | u | x
O=c1ncn(CC2CC2)c2ccc(-c3ccc4c(c3)OCO4)nc12 | u | 45µM* | 3%[172 µM] | 2%[70.6 µM]
CCC(c1cn2cccnc2n1)n1ccnc1-c1cc2n(n1)CCCNC2 (stereo not drawn) | 2% | i | i | -3%
CC(C)CCN1CCC2(CC1)OC(=O)N(Cc1ccc(O)cc1)C2(C)c1ccccc1 (stereo not drawn) | 89µM* | i | u | -17%[70.6 µM]
Cc1nc(-c2ccc(F)cc2)n(CC(=O)Nc2ccccc2)c(=O)c1CCO | -19% | i | 45µM* | 1%
COCCCNC(=O)c1nc2sccn2c1-c1ccc(OC)cc1 | 3% | x | 3% | x
O=C(NCCc1ccccc1)N1CCC(c2noc(COc3ccc(F)cc3)n2)C1 (stereo not drawn) | u | x | 45µM* | x
CN(Cc1cccc(-c2nn[nH]n2)c1)Cc1cn(-c2ccccc2)nn1 | -2% | i | -7% | 1%
COc1ccc2[nH]c3c(c2c1)CCN(C)C31CCN(C(=O)Cc2cccnc2)CC1 | -7% | i | -11% | 2%
O=C(NCc1cc(F)cc(F)c1)c1ccc(N2CC3CC(C2)[C@H]2CCCC(=O)N2C3)nc1 (stereo partly drawn) | -25% | i | -9% | 1%
Cc1ccc(C(=O)N2CCc3cn(C)c4cccc(c34)C2)cc1 | u | i | u | -7%
Cc1ccc(NC(=O)Cn2ccn3nc(-c4ccccc4)c(CO)c3c2=O)cc1F | u | i | u | -11%
Cc1nn2c(c1-c1ccnn1C(C)C)N(C(=O)COc1ccccc1C(N)=O)CCC2 | 28µM* | i | 0%[172 µM] | 14%[70.6 µM]
CC(NC(=O)c1csc(N2CCN(c3ccccc3F)CC2)n1)c1ccccc1 (stereo not drawn) | u | i | 45µM* | 3%
Cc1nc(-c2c3n(c(=O)n(Cc4cc(F)cc(F)c4)c2=O)CCCCC3)no1 | -23% | i | u | 0%
O=[S+]1([O-])NC2(CCCN(Cc3ccc(OC(F)(F)F)cc3)C2)CNc2ccccc21 (stereo not drawn) | -10% | i | -22% | u
OCc1ccc(CN2C[C@H](O)C[C@H]2c2nc(-c3ccccc3)no2)o1 | -14%[174 µM] | 45µM* | -8%[172 µM] | 4%[70.6 µM]
CC1=C[C@@H](CN2CCN(c3ccccn3)CC2)[C@H](C(C)C)C[C@H]1Cc1nnc(-c2ccccc2)o1 | u | i | 40µM* | -28%
COC(=O)[C@@H]1Cc2ncn(C(C)C)c2CN1S(=O)(=O)c1ccc(OC)cc1 | -1%[138 µM] | i | i | 2%[70.6 µM]
CN(C)S(=O)(=O)N1[C@@H]2CC[C@H]1CC(NC(=O)c1ccc(F)cc1)C2 (stereo partly drawn) | -9% | i | -1% | 4%
SMILES | 3T3 cytotox | Luciferase inh | HEK cytotox | hNpr1 antagonist
O=C(C1CCCC1)N1CCN(Cc2ccccc2-c2cccnc2)CC1 | u | x | 50µM* | x
COc1cccc(N2CCN(C(=O)c3ccc4c(c3)N(C)C3CCCCCN3C4=O)CC2)c1 (stereo not drawn) | -27% | i | 50µM* | 1%
O=C(c1ccc2nc(-c3ccccn3)oc2c1)N1CCCCC1 | 20µM* | x | 28µM* | x
CCNC(=O)[C@@H]1C[C@@H](NC(=O)c2cn(C)nc2C)CN1Cc1ccccc1 | -4% | i | 1% | 7%
COc1cccc(-c2ccc(CN3CCCC(NC(=O)c4cccnc4)C3)cc2)c1 (stereo not drawn) | u | x | 28µM* | x
NCc1ccc(-c2ccc(F)cc2)cc1 | 89µM* | x | 100µM* | x
O=C(Cc1ccc2c(c1)OCCCO2)NC1CCCc2c1[nH]c1c(Cl)cccc21 (stereo not drawn) | u | i | u | -6%
Cc1cccc(Cl)c1NC(=O)CN1C(=O)NC(c2ccc(Cl)cc2)C2=C1COC2=O (stereo not drawn) | u | i | 32µM* | -13%
CN(C)Cc1ccc(-c2cc3c(ccn3Cc3cccnc3)c(C3=CCOCC3)n2)cc1 | 25µM* | i | 56µM* | -9%[70.6 µM]
Cc1nc(-c2cccc(Cl)c2)n(CC(=O)NC(C)C)c(=O)c1CCO | -9% | i | u | 2%
O=C(Nc1ccc2c(c1)OCCO2)N1CCN(C(=O)N2CC3CC(C2)[C@H]2CCCC(=O)N2C3)CC1 (stereo partly drawn) | 3% | i | 14% | 2%
O=C1[C@@H]2C[C@@H](CN2CC2CC2)Oc2ccccc2N1Cc1ccc(OC(F)(F)F)cc1 | 40µM* | i | 56µM* | u
CCc1nc2c(c(-c3ccc(O)cc3)n1)CN(C(=O)C1CCCC1)CC2 | u | x | 40µM* | x
CCOc1ccc(-c2cc3c(=O)n(CCNC(=O)c4ccc(OC)cc4)ccn3n2)cc1 | -8% | i | -1% | -20%
Cc1nc(N2CCC(C(=O)NCCc3ccccc3)CC2)cc(C(F)(F)F)n1 | -22% | i | u | -12%
Cc1ccc(N2Cc3c(ncnc3N3CCOCC3)N(C)CC2=O)cc1 | -17% | i | 1% | 1%
NC(=O)C1CCCN(Cc2ccc(-c3cnc4c(OCc5ccccc5)nccn34)cc2)C1 (stereo not drawn) | 40µM* | 45µM* | 45µM* | -17%
CC(O)CNC(=O)C1CCN(c2nc(-c3ccccc3)nc3c2CCC3)CC1 (stereo not drawn) | -26% | i | i | -18%
CNC(=O)c1cc(C2CC2)nc2c1c(C1CCN(C(=O)C3CCCC3)CC1)nn2C | -7% | x | i | x
O=C1c2c(nc(CNCc3ccccc3)n2Cc2ccccc2)NCCN1CCOc1ccccc1 | u | i | u | -11%
